Reference: PubChem BioAssay AID434990 (Southern Research Specialized Biocontainment Screening …, 2010)
Unmarked numbers belong to inactive results.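 How the source made its calls: active means inhibition above 40% at one or more tested concentrations in the dose response counterscreen; inactive means inhibition below 40% at every dose tested.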

assay: general Salmonella growth or reporter suppression – synthesized compounds, round 3, counter-screen for PhoP regulon inhibitor project, SAR follow-up (AID 434990); settings: S. Typhimurium counter-screen GFP reporter fluorescence, 4 h; series mostly up to 150 µM; inhibition: at the top concentration

Row | Compound | inhibition
1 | S=C(NCCc1ccc(Cl)cc1)Nc1ccncc1 | -5.69%
2 | O=C1C2=C(Nc3ccccc3SC2c2cccc(I)c2)c2ccccc21 (centres undefined) | -79.9%
3 | Cc1ccc(NC(=O)N2CCCN(Cc3ccccc3F)C2)cc1 | -1.1%
4 | O=C(Nc1cccc(I)c1)N1CCCN(Cc2ccccc2F)C1 | 18.6%
5 | O=C(Nc1cccc(F)c1)N1CCCN(Cc2ccccc2F)C1 | 14%
6 | Cc1ccccc1CNC(=S)Nc1ccncc1 | -2.17%
7 | O=C(Nc1cccc(C(F)(F)F)c1)N1CCCN(Cc2ccccc2F)C1 | 13.3%
8 | N#Cc1ccccc1NC(=S)NCc1ccc(Cl)cc1 | -2.55%
9 | Cc1cccc(NC(=O)N2CCCN(Cc3ccccc3F)C2)c1 | 12.2%
10 | O=C(Nc1ccc(Cl)cc1)N1CCCN(Cc2ccccc2Br)C1 | 0.23%
11 | O=C(Nc1ccc(Cl)cc1)N1CCCN(Cc2ccc(Br)cc2)C1 | 1.9%
12 | N#Cc1ccc(NC(=S)NCc2ccc(Cl)cc2)cc1 | -11.5%
13 | O=C(Nc1ccc(I)cc1)N1CCCN(Cc2ccccc2F)C1 | 9.87%
14 | COc1ccccc1CNC(=S)Nc1ccncc1 | -1.11%
